Measurements taken from the supplement of paper PMC6089552.
Among all 3,200 compounds or so, about 300 (9.4%) showed activity. What follows is part of a selection rich in actives, with near analogues and random picks from the rest.

System: A673/TR/shEF
Experiment: cell viability (LOESS-normalised, relative to median of negative controls) (log2 ratio); higher = more viable cells (less compound effect), active = hit call of the paper (over 3 MAD below the median)
Settings: treatment time: 72 h
Procedure, shortened: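 A673/TR/shEF Ewing sarcoma cells were plated at 1,500 per well in 384-well plates and cultured with or without doxycycline, added 24 h before compounds, to induce EWS-FLI1 shRNA knockdown. Library compounds at two or more concentrations, alongside DMSO controls, were applied for three days. Cell viability was measured by CellTiter-Glo luminescence on an Envision reader. Readings were LOESS-corrected per plate, divided by the median of negative controls and log2-transformed, and hits were wells lying at least three median absolute deviations from the median of all screened wells.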

[1] = 0.103 µM, library screen: screen3, EWS-FLI1 expression: high (no doxycycline)
[2] = 0.103 µM, library screen: screen3, EWS-FLI1 expression: low (doxycycline-induced shRNA knockdown)
[3] = 0.308 µM, library screen: screen3, EWS-FLI1 expression: high (no doxycycline)
[4] = 0.308 µM, library screen: screen3, EWS-FLI1 expression: low (doxycycline-induced shRNA knockdown)
[5] = 0.926 µM, library screen: screen3, EWS-FLI1 expression: high (no doxycycline)
[6] = 0.926 µM, library screen: screen3, EWS-FLI1 expression: low (doxycycline-induced shRNA knockdown)
[7] = 2.8 µM, library screen: screen3, EWS-FLI1 expression: high (no doxycycline)
[8] = 2.8 µM, library screen: screen3, EWS-FLI1 expression: low (doxycycline-induced shRNA knockdown)
[9] = 8.3 µM, library screen: screen3, EWS-FLI1 expression: high (no doxycycline)
[10] = 8.3 µM, library screen: screen3, EWS-FLI1 expression: low (doxycycline-induced shRNA knockdown)
[11] = 25 µM, library screen: screen3, EWS-FLI1 expression: high (no doxycycline)
[12] = 25 µM, library screen: screen3, EWS-FLI1 expression: low (doxycycline-induced shRNA knockdown)
[13] = 0.25 µM, library screen: screen1, EWS-FLI1 expression: high (no doxycycline)
[14] = 0.25 µM, library screen: screen1, EWS-FLI1 expression: low (doxycycline-induced shRNA knockdown)
[15] = 2.5 µM, library screen: screen1, EWS-FLI1 expression: high (no doxycycline)
[16] = 2.5 µM, library screen: screen1, EWS-FLI1 expression: low (doxycycline-induced shRNA knockdown)
[17] = 0.25 µM, library screen: screen2, EWS-FLI1 expression: high (no doxycycline)
[18] = 0.25 µM, library screen: screen2, EWS-FLI1 expression: low (doxycycline-induced shRNA knockdown)
[19] = 2.5 µM, library screen: screen2, EWS-FLI1 expression: high (no doxycycline)
[20] = 2.5 µM, library screen: screen2, EWS-FLI1 expression: low (doxycycline-induced shRNA knockdown)

Measured: cell viability (log2)

CCCCCCOC(=O)/N=C(/N)c1ccc(NCc2nc3cc(C(=O)N(CCC(=O)OCC)c4ccccn4)ccc3n2C)cc1
inactive: [1] -0.0699 | [2] -0.0234 | [3] -0.0119 | [4] -0.019 | [5] 0.046 | [6] -0.0404 | [7] -0.0778 | [8] 0.0123 | [9] -0.0381 | [10] 0.0285 | [12] 0.0312
active: [11] -0.441

CCN(CC)S(=O)(=O)c1ccc(C(=O)N(CCC(=O)OC)c2ccccn2)cc1
inactive: [13] 0.0834 | [14] 0.147 | [15] 0.162 | [16] 0.127

Cn1c(CNc2ccc(C(=N)N)cc2)nc2cc(C(=O)N(CCC(=O)O)c3ccccn3)ccc21
inactive: [1] 0.00826 | [2] 0.00201 | [3] 0.0563 | [4] 0.0276 | [5] 0.0456 | [6] 0.123 | [7] -0.0294 | [8] 0.0652 | [9] 0.0628 | [10] 0.0736 | [11] 0.0838 | [12] 0.0437

NCCCCCN
inactive: [13] 0.0699 | [14] 0.0406 | [15] 0.114 | [16] 0.103

Cc1coc2ccccc2c1=O
inactive: [13] 0.143 | [14] 0.1 | [15] 0.138 | [16] 0.165

CC1=CC(=O)CC(C)(C)[C@@]1(O)/C=C/C(C)=C\C(=O)O
inactive: [13] 0.103 | [14] 0.084 | [15] 0.143 | [16] 0.165

CC(=O)O[C@@H]1CC2C(C)(C)CCC(=O)[C@]2(C)C2CC[C@@]3(C)[C@H](c4ccoc4)OC(=O)C4OC43[C@@]21C (some centres undefined)
inactive: [13] 0.0305 | [14] 0.0828 | [15] 0.127 | [16] 0.0866

O=C(NC(C(=O)N1CCCCC1)=C1CCCCC1)c1ccccc1
inactive: [13] 0.107 | [14] 0.0798 | [15] 0.0724 | [16] 0.127

COC(=O)C1=C(C)N=c2s/c(=C/c3ccc(OC)cc3OC)c(=O)n2C1c1cccs1 (centres undefined)
inactive: [13] 0.0522 | [14] 0.13 | [15] 0.0666 | [16] 0.065

CCCCCCCCCCCC1=C(O)C(=O)C=C(O)C1=O
inactive: [13] 0.161 | [14] 0.0381 | [15] 0.097 | [16] 0.0519

CCCCCCCCc1ccc(CCC(N)(CO)CO)cc1
inactive: [1] 0.0814 | [2] 0.0528 | [3] 0.0332 | [4] -0.0148 | [5] 0.0328 | [6] 0.0341 | [7] 0.00825 | [8] 0.0473 | [9] -0.0193 | [10] 0.0563
active: [11] -0.341 | [12] -0.161

CC(=O)O[C@H]1C[C@@H](OC(C)=O)C(C)(C)C2CC(=O)[C@]3(C)C(CC[C@@]4(C)[C@H](c5ccoc5)OC(=O)[C@H]5O[C@]543)[C@]21C (some centres undefined)
inactive: [13] 0.116 | [14] 0.174 | [15] 0.177 | [16] 0.123

CCCCCCCCCCC[C@@H](C[C@@H]1OC(=O)[C@H]1CCCCCC)OC(=O)[C@H](CC(C)C)NC=O
inactive: [1] 0.0583 | [2] 0.00452 | [13] -0.0226 | [14] 0.0354 | [3] 0.0475 | [4] 0.11 | [5] -0.01 | [6] 0.0194 | [16] 0.178 | [7] -0.0124 | [8] 0.136 | [9] -0.103 | [10] -0.0203 | [11] -0.119 | [12] -0.0365
active: [15] -0.116

COC(=O)C[C@H]1C(C)(C)C2(Cl)O[C@@]34CC2C(=O)[C@]1(C)C3CC[C@]1(C)C4=CC(=O)O[C@H]1c1ccoc1 (some centres undefined)
inactive: [13] 0.0526 | [14] 0.0775 | [15] 0.126 | [16] 0.163

C=C1C(=O)O[C@@H]2C[C@@]3(C)CCC[C@H](C)C3=C[C@H]12
inactive: 0.025 µM, library screen: screen2, EWS-FLI1 expression: high (no doxycycline) 0.148 | 0.025 µM, library screen: screen2, EWS-FLI1 expression: low (doxycycline-induced shRNA knockdown) 0.0581 | [13] 0.0724 | [14] -0.00207 | [17] 0.177 | [18] 0.0288 | [15] 0.152 | [16] 0.0584 | [19] 0.0901 | [20] 0.000642 | 25 µM, library screen: screen2, EWS-FLI1 expression: high (no doxycycline) -0.0554 | 25 µM, library screen: screen2, EWS-FLI1 expression: low (doxycycline-induced shRNA knockdown) -0.102

CN(C)CCCN1c2ccccc2Sc2ccc(C(F)(F)F)cc21
inactive: [13] 0.067 | [14] 0.0785 | [17] 0.0818 | [18] 0.0662 | [15] 0.0754 | [16] 0.158 | [19] 0.181 | [20] 0.0843

CN(C)CCCN1c2ccccc2Sc2ccc(Cl)cc21
inactive: [1] 0.0728 | [2] 0.128 | [13] 0.1 | [14] 0.155 | [17] 0.141 | [18] 0.1 | [3] 0.122 | [4] 0.0127 | [5] 0.0627 | [6] 0.015 | [15] 0.206 | [16] 0.191 | [19] 0.129 | [20] 0.0664 | [7] -0.0176 | [8] 0.0383 | [9] 0.101 | [10] 0.0471 | [11] -0.0174 | [12] 0.0242

CN(C)CCCN1c2ccccc2Sc2ccccc21
inactive: [13] 0.0889 | [14] 0.0795 | [17] 0.0137 | [18] -0.394 | [15] 0.107 | [16] 0.224
active: [19] -1.62 | [20] -0.801

CC(=O)Oc1cc(-c2coc3cc(OC(C)=O)c(OC(C)=O)c(OC(C)=O)c3c2=O)cc(OC(C)=O)c1OC(C)=O
inactive: [13] 0.0397 | [14] -0.0292 | [15] 0.0912 | [16] -0.0545

CC1(C)C=Cc2c(c3c(c4c(=O)c(-c5ccc(O)cc5)coc24)OC(C)(C)CC3)O1
inactive: [13] 0.057 | [14] 0.068 | [15] 0.105 | [16] 0.116

O=C(O)c1ccc2c(c1)OCO2
inactive: [13] 0.146 | [14] 0.102 | [15] 0.137 | [16] 0.0963

C/C(=C\c1ccc(C(=O)O)cc1)c1ccc2c(c1)C(C)(C)CCC2(C)C
inactive: [17] 0.00709 | [18] 0.0496 | [19] 0.0275 | [20] 0.0889

NC1(C(=O)O)CCc2cc(C(=O)O)ccc21 (centres undefined)
active: [17] -0.364
inactive: [18] 0.0469 | [19] 0.0221 | [20] 0.107

C=C(C)Cn1c(COc2ccc(Cl)cc2Cl)n[nH]c1=S
inactive: [13] 0.0645 | [14] -0.015 | [15] 0.0851 | [16] -0.014

CC(C)CC(NP(=O)(O)O[C@@H]1O[C@@H](C)[C@H](O)[C@@H](O)[C@H]1O)C(=O)NC(Cc1c[nH]c2ccccc12)C(=O)O (some centres undefined)
inactive: [17] 0.0833 | [18] 0.00183 | [19] 0.149 | [20] -0.00437

COc1cc(CN2CCN(Cc3ccccc3F)CC2)cc(OC)c1OC
inactive: [13] 0.0928 | [14] 0.0533 | [15] 0.0786 | [16] 0.127

OC[C@H]1N[C@H](CO)[C@@H](O)[C@@H]1O
inactive: [17] 0.176 | [18] 0.0684 | [19] 0.108 | [20] 0.0354

Cc1ccc(C(C)C)c(O)c1C(=O)O
inactive: [13] 0.112 | [14] 0.00973 | [15] 0.164 | [16] 0.0715

CC(C)C[C@@H]1NC(=O)[C@H](CCCN)NC(=O)[C@H](C(C)C)NC(=O)[C@H](Cc2ccc(O)cc2)N[C@@H](CCC(=O)O)C(=O)N[C@@H](CC(N)=O)C(=O)[C@@H](Cc2ccccc2)NC(=O)[C@H](Cc2ccccc2)NC(=O)[C@@H]2CCCN2C(=O)[C@@H](Cc2ccccc2)NC1=O
active: [13] -0.767 | [15] -2.84 | [16] -2.45
inactive: [14] -0.0111

CCC(C)C(N)C1=NC(C(=O)N[C@@H](CC(C)C)C(=O)N[C@H](CCC(=O)O)C(=O)N[C@H](C(=O)N[C@H]2CCCCNC(=O)[C@H](CC(N)=O)NC(=O)[C@@H](CC(=O)O)NC(=O)[C@H](Cc3cnc[nH]3)NC(=O)[C@@H](Cc3ccccc3)NC(=O)[C@H]([C@@H](C)CC)NC(=O)[C@@H](CCCN)NC2=O)[C@@H](C)CC)CS1 (some centres undefined)
inactive: [13] 0.0992 | [14] -0.0505 | [15] 0.131 | [16] 0.0875

CC(C)C[C@@H]1NC(=O)[C@H](CCCN)NC(=O)[C@H](C(C)C)NC(=O)[C@@H]2CCCN2C(=O)[C@@H](Cc2ccccc2)NC(=O)[C@H](CC(C)C)NC(=O)[C@H](CCCN)NC(=O)[C@H](C(C)C)NC(=O)[C@@H]2CCCN2C(=O)[C@@H](Cc2ccccc2)NC1=O
inactive: [16] -0.0354
active: [13] -1.96 | [14] -0.176 | [15] -3.79

CC(C)[C@@H]1NC(=O)[C@H](CCCCN)NC(=O)[C@@H](Cc2c[nH]c3ccccc23)NC(=O)[C@H](Cc2ccc(O)cc2)NC(=O)[C@H](C)N(C)C(=O)[C@H](Cc2ccccc2)NC1=O
inactive: [17] 0.191 | [18] 0.085 | [19] 0.149 | [20] 0.111

CC1=CCCC(=O)C2CC(C)(C)C2CC1 (centres undefined)
inactive: [13] 0.0664 | [14] 0.0572 | [15] 0.102 | [16] 0.0635

CC(=O)O[C@H]1C[C@@]2(C)[C@H](c3ccoc3)OC(=O)[C@H]3O[C@]32[C@@]2(C)C1[C@]1(C)C(C[C@H]2OC(C)=O)C(C)(C)[C@H](OC(C)=O)C[C@@H]1OC(C)=O (some centres undefined)
inactive: [13] -0.00983 | [14] 0.0592 | [15] 0.0456 | [16] 0.0721
